SMILES strings stand for the structures. Activity calls are given as the source filed them.

The test system of experiment [1] is PRMT1 (protein arginine N-methyltransferase 1). The experiment is described as follows: small molecules binding arginine methyltransferase PRMT1 – biochemical, small-molecule microarray, 635 nm fluorescence, primary screen (AID 1088).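 Note: binding of Prmt1 protein to compounds spotted on small-molecule microarray slides.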 To be noted: higher = more signal.
Experiment [2] can be described thus: growth effects on S. cerevisiae YJM789 – YJM789 clinical isolate, OD600, 24 h, basal, primary screen (AID 1089).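 Note: growth of clinical yeast isolate S. cerevisiae YJM 789 seeded 1000 cells per well; test concentration not given here.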 To be noted: higher = more signal, called active from +8 up or from −8 down.
The nature of experiment [3]: S. pombe growth modifiers, basal conditions – strain 972, OD600, 24 h, no modulator, primary screen (AID 1090).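 Note: basal condition with compound alone and no growth modifier present; test concentration not given here.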 To be noted: S. pombe 972 growth, higher = more signal, called active from +8 up or from −8 down.
Experiment [4] can be described thus: budding yeast growth modifiers under rapamycin – strain BY4716, OD600, 96 h, primary screen (AID 1091). Note: test concentration not given here. To be noted: S. cerevisiae BY4716 + rapamycin, higher = more signal, called active from +8 up or from −8 down.
Experiment [5] deals with Torsin-1A-interacting protein 2 (Homo sapiens) (UniProt Q8NFQ8). The experiment in a line: small molecules binding lysate-expressed LULL1 – cell lysate, human LULL1 lysate, 635/667 nm fluorescence, primary screen (AID 1092).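 Note: probe is lysate of COS7 cells overexpressing human LULL1; score merges per-feature 667 nm fluorescence with signal-to-noise.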 To be noted: small-molecule microarray, hLULL1 lysate binding, 635 nm fluorescence; higher = more signal.
Sequence of Torsin-1A-interacting protein 2 (Homo sapiens) (Q8NFQ8 whole entry, looked up): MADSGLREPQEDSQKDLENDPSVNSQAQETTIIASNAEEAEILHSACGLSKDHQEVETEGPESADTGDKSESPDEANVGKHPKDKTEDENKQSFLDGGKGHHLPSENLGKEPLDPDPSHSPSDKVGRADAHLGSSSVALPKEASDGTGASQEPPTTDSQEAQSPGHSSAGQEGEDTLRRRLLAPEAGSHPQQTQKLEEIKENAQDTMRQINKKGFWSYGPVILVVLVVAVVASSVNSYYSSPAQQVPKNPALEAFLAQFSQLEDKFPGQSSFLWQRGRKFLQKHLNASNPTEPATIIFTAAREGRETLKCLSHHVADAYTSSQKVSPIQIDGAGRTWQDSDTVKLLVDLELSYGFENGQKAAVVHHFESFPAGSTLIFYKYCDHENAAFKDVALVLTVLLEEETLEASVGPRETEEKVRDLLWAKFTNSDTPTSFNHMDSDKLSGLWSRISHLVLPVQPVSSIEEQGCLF
Experiment [6] is described as follows: optical density change of DRC41 E. coli – strain DRC41, OD650, 24 h, E. coli filamentation project, primary screen (AID 1093).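 Note: MC1000 strain lacking acrAB efflux and sulA so SOS filamentation is blocked; test concentration not given here.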 To be noted: E. coli DRC41 growth, higher = more signal, called active from +8 up or from −8 down.
Experiment [7] in a line: probe aLefty2 binding to arrayed compounds – biochemical, biotinylated probe, 635/667 nm fluorescence, primary screen (AID 1094).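 Note: score merges spot fluorescence near 667 nm with spot signal-to-noise ratio.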 To be noted: small-molecule microarray, higher = more signal.
The subject of experiment [8] is Noggin (protein binding on small-molecule microarray). The experiment is described as follows: small molecules binding Noggin protein – biochemical, 635/667 nm fluorescence, primary screen (AID 1095).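 Note: score merges 667 nm feature fluorescence with signal to noise over triplicate slides.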 To be noted: 635 nm fluorescence, higher = more signal.
Experiment [9] addresses Neurogenic locus notch homolog protein 3 (Homo sapiens) (UniProt Q9UM47). The experiment in a line: small molecules binding NOTCH3 protein – biochemical, 635/667 nm fluorescence, primary screen (AID 1096). To be noted: small-molecule microarray, 635 nm fluorescence, higher = more signal.
A short description of experiment [10]: probe aEGFR binding to arrayed compounds – biochemical, biotinylated probe, 635/667 nm fluorescence, primary screen (AID 1097).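 Note: probe is a biotinylated anti-EGFR antibody binding compounds printed on slides; score combines fluorescence near 667 nm and signal to noise of each spot.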 To be noted: small-molecule microarray, higher = more signal.
Experiment [11] relates to Plasmodium falciparum Sir2 (PF13_0152, Sir2A). The experiment is described as follows: Plasmodium falciparum Sir2A binding compounds – biochemical, small-molecule microarray, 635 nm fluorescence, primary screen (AID 1098).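 Note: score merges spot fluorescence intensity with its signal-to-noise ratio.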 To be noted: fluorescence 635 nm, higher = more signal.
Experiment [12] is described as follows: probe aDKK1 binding to arrayed compounds – biochemical, biotinylated probe, 635/667 nm fluorescence, primary screen (AID 1099).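 Note: score merges 667nm spot fluorescence with signal to noise across triplicate slides; reference of the scale not given here.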 To be noted: small-molecule microarray, higher = more signal.
Experiment [13] in a line: probe aCHRDL2 binding to arrayed compounds – biochemical, biotinylated probe, 635/667 nm fluorescence, primary screen (AID 1100). To be noted: small-molecule microarray, higher = more signal.
Experiment [14] is described as follows: change in splice reporter luminescence, either direction, cell-based, HEK293, spliceosome inhibition project, primary screen (AID 1101).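 Note: HEK293 cells carrying a splicing-competent luciferase reporter gene; test concentration not given here.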 To be noted: HEK293 splicing luciferase reporter, 24 h, higher = more signal, called active from +8 up or from −8 down. For orientation: Reporter assays use an easily measured gene product as a stand-in for the process of interest.

Experiment [15] has as its target Fibroblast growth factor 10 (Homo sapiens) (UniProt O15520). The experiment in a line: compounds binding fibroblast growth factor 10 – biochemical, small-molecule microarray, 635 nm fluorescence, primary screen (AID 1102). To be noted: FGF10 binding, fluorescence 635 nm, higher = more signal.
Experiment [16] deals with glycogen synthase kinase-3 (GSK3A per assay name; protocol says GSK3B). The experiment is described as follows: compounds binding glycogen synthase kinase-3 – biochemical, small-molecule microarray, 635 nm fluorescence, GSK3A, primary screen (AID 1103). Note: the record names both GSK3A and GSK3B. To be noted: fluorescence 635 nm, higher = more signal.
Experiment [17] has as its target Epidermal growth factor receptor (Homo sapiens) (UniProt P00533). The experiment in a line: compounds binding epidermal growth factor receptor – biochemical, small-molecule microarray, 635 nm fluorescence, primary screen (AID 1104).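 Note: score merges 667 nm emission intensity with spot signal to noise over triplicate slides.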 To be noted: EGFR binding, higher = more signal.
Experiment [18] addresses Follistatin-related protein 3 (Homo sapiens) (UniProt O95633). The experiment is described as follows: compounds binding follistatin-related protein 3 – biochemical, small-molecule microarray, 635 nm fluorescence, primary screen (AID 1105).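 Note: score merges emission near 667 nm and signal to noise per printed spot across three slides.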 To be noted: FSTL3 binding, higher = more signal.
Experiment [19] has as its target Dickkopf-related protein 1 (Homo sapiens) (UniProt O94907). The experiment is described as follows: small molecules binding DKK1 protein – biochemical, small-molecule microarray, 635 nm fluorescence scan, primary screen (AID 1106).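 Note: score merges emission near 667 nm with signal to noise over three replicate slides.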 To be noted: higher = more signal.
The test system of experiment [20] is Inhibin beta A chain (activin A). The experiment in a line: small molecules binding activin A – biochemical, small-molecule microarray, 635 nm fluorescence scan, primary screen (AID 1107).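 Note: mouse activin A protein probed at 4.33 µg/mL on printed slides; score merges bound-protein fluorescence near 667 nm with spot signal-to-noise.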 To be noted: INHBA, higher = more signal.

Sequence of Follistatin-related protein 3 (Homo sapiens) (O95633 whole entry, looked up): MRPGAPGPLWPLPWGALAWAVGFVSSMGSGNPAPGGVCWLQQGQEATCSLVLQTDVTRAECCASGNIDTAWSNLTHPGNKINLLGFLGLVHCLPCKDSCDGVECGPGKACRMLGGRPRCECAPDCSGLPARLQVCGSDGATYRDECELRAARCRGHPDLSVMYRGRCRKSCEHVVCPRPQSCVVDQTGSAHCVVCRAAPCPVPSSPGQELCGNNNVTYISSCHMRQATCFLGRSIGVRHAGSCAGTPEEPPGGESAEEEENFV
Sequence of Fibroblast growth factor 10 (Homo sapiens) (O15520 whole entry, looked up): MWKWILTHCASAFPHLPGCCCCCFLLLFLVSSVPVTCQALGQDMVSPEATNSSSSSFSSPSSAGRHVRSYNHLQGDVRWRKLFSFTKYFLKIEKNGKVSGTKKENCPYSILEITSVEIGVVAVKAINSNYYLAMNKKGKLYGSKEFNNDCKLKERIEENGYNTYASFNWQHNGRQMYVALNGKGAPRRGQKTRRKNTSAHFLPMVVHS
Sequence of Epidermal growth factor receptor (Homo sapiens) (P00533 whole entry, looked up): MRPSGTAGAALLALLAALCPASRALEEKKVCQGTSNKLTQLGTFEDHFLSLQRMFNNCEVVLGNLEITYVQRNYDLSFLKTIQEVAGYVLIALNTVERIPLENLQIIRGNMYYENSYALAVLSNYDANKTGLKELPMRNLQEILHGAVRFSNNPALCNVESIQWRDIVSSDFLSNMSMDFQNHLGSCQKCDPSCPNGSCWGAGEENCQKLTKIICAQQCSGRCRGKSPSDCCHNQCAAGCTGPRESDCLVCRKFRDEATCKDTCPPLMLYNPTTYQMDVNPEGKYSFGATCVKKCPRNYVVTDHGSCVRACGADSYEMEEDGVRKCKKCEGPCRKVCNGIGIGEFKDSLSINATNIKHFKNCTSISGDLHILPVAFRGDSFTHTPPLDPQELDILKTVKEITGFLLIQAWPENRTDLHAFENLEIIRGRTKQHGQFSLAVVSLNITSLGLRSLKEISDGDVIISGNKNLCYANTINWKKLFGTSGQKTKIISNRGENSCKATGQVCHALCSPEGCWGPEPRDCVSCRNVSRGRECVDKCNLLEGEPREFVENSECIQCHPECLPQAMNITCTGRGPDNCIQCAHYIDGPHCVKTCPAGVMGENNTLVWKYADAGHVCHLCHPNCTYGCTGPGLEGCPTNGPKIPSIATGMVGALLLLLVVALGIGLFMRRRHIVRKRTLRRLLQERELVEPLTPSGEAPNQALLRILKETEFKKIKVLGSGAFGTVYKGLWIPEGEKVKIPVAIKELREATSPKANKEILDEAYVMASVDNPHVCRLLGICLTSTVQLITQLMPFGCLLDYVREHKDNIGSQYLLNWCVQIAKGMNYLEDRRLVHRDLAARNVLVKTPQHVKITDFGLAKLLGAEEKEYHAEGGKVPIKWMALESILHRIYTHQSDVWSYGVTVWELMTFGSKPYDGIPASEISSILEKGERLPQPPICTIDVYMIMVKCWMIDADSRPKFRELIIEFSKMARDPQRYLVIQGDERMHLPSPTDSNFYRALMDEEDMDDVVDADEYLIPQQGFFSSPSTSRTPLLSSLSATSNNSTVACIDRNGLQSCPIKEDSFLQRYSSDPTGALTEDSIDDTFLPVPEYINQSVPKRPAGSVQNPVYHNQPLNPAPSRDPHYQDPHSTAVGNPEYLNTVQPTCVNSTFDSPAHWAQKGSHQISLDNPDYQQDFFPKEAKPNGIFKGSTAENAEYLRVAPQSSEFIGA
Sequence of Dickkopf-related protein 1 (Homo sapiens) (O94907 whole entry, looked up): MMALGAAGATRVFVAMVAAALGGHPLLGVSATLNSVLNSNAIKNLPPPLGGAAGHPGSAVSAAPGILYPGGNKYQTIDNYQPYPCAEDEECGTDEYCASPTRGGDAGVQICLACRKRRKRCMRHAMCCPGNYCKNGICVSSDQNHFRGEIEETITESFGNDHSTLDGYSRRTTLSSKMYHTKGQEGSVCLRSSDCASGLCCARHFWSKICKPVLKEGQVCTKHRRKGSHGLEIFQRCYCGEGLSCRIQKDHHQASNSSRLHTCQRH
Sequence of Neurogenic locus notch homolog protein 3 (Homo sapiens) (Q9UM47 whole entry, looked up): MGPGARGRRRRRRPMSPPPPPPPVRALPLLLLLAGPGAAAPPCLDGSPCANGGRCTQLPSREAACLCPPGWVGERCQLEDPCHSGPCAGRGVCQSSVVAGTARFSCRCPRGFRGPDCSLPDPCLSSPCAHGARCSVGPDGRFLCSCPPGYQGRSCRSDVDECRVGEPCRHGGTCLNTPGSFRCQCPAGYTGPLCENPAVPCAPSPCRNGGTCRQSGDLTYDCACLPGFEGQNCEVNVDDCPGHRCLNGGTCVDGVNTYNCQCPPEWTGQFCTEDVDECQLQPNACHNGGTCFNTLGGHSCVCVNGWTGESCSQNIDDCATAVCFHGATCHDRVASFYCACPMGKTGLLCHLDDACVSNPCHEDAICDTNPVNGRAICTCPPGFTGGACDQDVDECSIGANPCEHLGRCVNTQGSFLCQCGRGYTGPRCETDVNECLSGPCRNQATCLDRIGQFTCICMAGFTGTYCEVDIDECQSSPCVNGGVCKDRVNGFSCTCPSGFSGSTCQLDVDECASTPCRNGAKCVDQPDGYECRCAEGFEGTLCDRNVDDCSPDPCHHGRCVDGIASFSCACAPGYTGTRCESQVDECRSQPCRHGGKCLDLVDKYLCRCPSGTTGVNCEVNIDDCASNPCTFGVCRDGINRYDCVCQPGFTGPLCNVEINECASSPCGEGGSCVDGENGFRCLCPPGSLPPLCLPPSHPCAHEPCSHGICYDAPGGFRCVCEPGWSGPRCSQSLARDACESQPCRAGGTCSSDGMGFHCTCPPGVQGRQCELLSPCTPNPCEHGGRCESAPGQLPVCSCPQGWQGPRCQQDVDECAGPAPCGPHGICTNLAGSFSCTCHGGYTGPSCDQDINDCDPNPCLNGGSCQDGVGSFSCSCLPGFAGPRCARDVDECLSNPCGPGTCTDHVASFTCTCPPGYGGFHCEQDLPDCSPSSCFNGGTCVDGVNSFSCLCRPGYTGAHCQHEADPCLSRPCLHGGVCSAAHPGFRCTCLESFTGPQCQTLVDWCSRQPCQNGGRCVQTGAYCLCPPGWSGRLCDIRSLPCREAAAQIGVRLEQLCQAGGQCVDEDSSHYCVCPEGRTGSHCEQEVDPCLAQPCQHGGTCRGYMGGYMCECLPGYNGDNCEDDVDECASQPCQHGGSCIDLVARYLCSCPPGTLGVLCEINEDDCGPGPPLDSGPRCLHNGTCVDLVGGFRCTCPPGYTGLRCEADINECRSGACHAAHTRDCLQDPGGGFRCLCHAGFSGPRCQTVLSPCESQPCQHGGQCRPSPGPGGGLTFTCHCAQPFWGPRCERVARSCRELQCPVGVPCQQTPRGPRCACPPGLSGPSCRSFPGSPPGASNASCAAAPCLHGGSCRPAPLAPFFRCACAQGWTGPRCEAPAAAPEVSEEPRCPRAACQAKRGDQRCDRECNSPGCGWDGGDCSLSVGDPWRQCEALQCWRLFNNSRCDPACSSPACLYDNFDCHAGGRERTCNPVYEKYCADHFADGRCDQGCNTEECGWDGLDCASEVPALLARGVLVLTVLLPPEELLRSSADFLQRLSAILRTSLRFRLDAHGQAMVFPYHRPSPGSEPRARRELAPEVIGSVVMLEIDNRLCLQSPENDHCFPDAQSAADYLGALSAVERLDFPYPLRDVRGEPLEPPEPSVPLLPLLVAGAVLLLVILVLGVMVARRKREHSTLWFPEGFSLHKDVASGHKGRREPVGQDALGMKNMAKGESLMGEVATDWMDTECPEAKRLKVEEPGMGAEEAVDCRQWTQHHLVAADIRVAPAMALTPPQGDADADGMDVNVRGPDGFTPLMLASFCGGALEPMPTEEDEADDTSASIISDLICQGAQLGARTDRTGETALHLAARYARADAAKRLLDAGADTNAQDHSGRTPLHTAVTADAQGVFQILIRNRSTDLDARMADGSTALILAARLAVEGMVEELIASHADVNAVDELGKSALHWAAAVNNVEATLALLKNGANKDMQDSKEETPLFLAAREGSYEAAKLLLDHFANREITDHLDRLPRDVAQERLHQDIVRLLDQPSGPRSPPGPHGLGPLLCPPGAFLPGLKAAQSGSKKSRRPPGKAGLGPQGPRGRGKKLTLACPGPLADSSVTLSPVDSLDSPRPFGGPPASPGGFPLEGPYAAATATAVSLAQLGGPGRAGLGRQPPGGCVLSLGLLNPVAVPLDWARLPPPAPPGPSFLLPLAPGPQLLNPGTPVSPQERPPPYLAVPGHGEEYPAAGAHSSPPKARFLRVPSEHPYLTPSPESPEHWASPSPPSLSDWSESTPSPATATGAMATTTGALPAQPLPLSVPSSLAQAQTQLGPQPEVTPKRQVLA

For the compound `CCN1C(=O)[C@H]2[C@@H]3C(=CC[C@H]2C1=O)C(=O)[C@H]1O[C@H]1[C@H]3O`, the composite z-score in experiment [1] was 0.833; in experiment [5], -0.176; in experiment [7], -0.138; in [8], 0.609; in [9] it was 0.732; in experiment [10], 0.0107. Besides, the composite z-score is 0.641 in experiment [11]; -0.409 in experiment [12]; -0.722 in experiment [13]; 1.06 in experiment [15]; 1.11 in [16]; 0.827 in [17]. Besides, the results for the composite z-score in [18], in experiment [19] and in experiment [20] were 1.28, 1.17 and 0.065, respectively. The z-score is 0.367 (inactive) in experiment [2]; -0.3 (inactive) in experiment [3]; 0.247 (inactive) in experiment [4]; -0.763 (inactive) in experiment [6]; 17 (active) in experiment [14].
For the compound `CO[C@H]1COC(=O)[C@H](C)COC(=O)[C@@H](OCc2ccccc2)C=C[C@@H]1C`, the composite z-score in experiment [1] was 0.855; in [5], -0.198; in experiment [7], -0.241; in [8], 1; in [9], -0.732; in experiment [10], -0.188. For the same compound, the composite z-score in experiment [11] was -0.0072; in experiment [12], -0.386; in [13], -0.743; in experiment [15], 0.083; in experiment [16], -0.357; in experiment [17], 0.274. For the same compound, the results for the composite z-score in experiment [18], in experiment [19] and in experiment [20] were -0.266, 0.32 and 0.251, respectively. Further, the z-score in [2] was 0.138 (inactive); in experiment [3] it was -1.28 (inactive); in experiment [4], -0.876 (inactive); in experiment [6], 0.554 (inactive); in experiment [14], 0.0228 (inactive).
As to `CCc1cc2c(nc1CC)CCN(CCC(C)=NO[C@@H]1O[C@H](COC(C)=O)[C@@H](OC(C)=O)[C@H](OC(C)=O)[C@H]1OC(C)=O)C2`, the composite z-score is 1.55 in experiment [1]; 0.809 in [5]; -0.0271 in experiment [7]; 1.06 in experiment [8]; 1.1 in [9]; 0.131 in experiment [10]. The composite z-score is 0.8 in experiment [11]; -0.0154 in experiment [12]; -0.82 in [13]; 1.14 in [15]; 0.642 in experiment [16]; 0.905 in experiment [17]. Also, the composite z-score was found to be 1.32 in experiment [18], 1.32 in experiment [19] and 0.703 in [20]. For the same compound, the z-score in experiment [2] is -0.149 (inactive); in experiment [3], -0.35 (inactive); in experiment [4], 0.143 (inactive); in experiment [6] it was -0.551 (inactive); in [14] it was -0.763 (inactive).
Turning to `CCO[C@H](c1cc(OC)cc([N+](=O)[O-])c1OC)[C@H](C)[C@@H](OC)[C@H](C)C=CCC(=O)OC`, the composite z-score in experiment [1] was 0.836; in experiment [5], 0.945; in experiment [7], 0.0632; in experiment [8], -0.0645; in [9] it was 1.06; in experiment [10], -0.0069. Besides, the composite z-score is 0.535 in experiment [11]; 0.481 in experiment [12]; -0.133 in [13]; 0.278 in experiment [15]; 0.188 in [16]; 0.835 in experiment [17]. The composite z-score was 0.723 in [18], -0.359 in experiment [19] and -0.334 in experiment [20]. For the same compound, the z-score is 0.443 (inactive) in experiment [2]; -0.463 (inactive) in experiment [3]; -0.604 (inactive) in experiment [4]; -0.466 (inactive) in experiment [6]; -0.188 (inactive) in experiment [14].
Take `CON=C[C@@H](OC)[C@H](C)C=CCC(=O)OC`: the composite z-score in experiment [1] is -0.608; in experiment [5], -0.312; in [7], -0.0702; in experiment [8], 0.327; in experiment [9], -0.151; in experiment [10], -0.22. Further, the composite z-score in experiment [11] was -0.387; in experiment [12] it was -0.171; in experiment [13] it was -0.165; in [15], -0.135; in experiment [16], -0.115; in experiment [17], 0.327. Further, the composite z-score in experiment [18] was -0.23; in experiment [19], -0.067; in [20], 0.892. Further, the z-score in experiment [2] was -0.177 (inactive); in experiment [3], -0.289 (inactive); in experiment [4], -0.0697 (inactive); in experiment [6], 0.0478 (inactive); in experiment [14], -0.165 (inactive).

The values above are taken from PubChem BioAssay.
